Measurements published in PubChem BioAssay (NCI).
Compounds without any hit were thinned out: in the full panel of roughly 83,000, 20% have a hit.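 Negative percent growth values reflect cell death: -40 means 40% of the cells present at the start died, and -100 means all died.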 Unmarked numbers belong to inactive results. Activity calls are given as the source filed them. How the source made its calls: active means growth percent below 10; inactive means the rest.

Assays:
Experiment in all cases: NCI-60 one-dose screen, 48 h (100 = growth as untreated, 0 = no growth, -100 = all killed)
Conditions in all cases: 10 µM unless noted
SK-MEL-2 melanoma = tested on: SK-MEL-2 melanoma
EKVX NSCLC = tested on: EKVX NSCLC
SN12C renal = tested on: SN12C renal
UO-31 renal = tested on: UO-31 renal
TK-10 renal = tested on: TK-10 renal
ACHN renal = tested on: ACHN renal
CAKI-1 renal = tested on: CAKI-1 renal
A498 renal = tested on: A498 renal
CCRF-CEM leukemia = tested on: CCRF-CEM leukemia
MOLT-4 leukemia = tested on: MOLT-4 leukemia
SR leukemia = tested on: SR leukemia
RPMI-8226 leukemia = tested on: RPMI-8226 leukemia
OVCAR-8 ovarian = tested on: OVCAR-8 ovarian
OVCAR-5 ovarian = tested on: OVCAR-5 ovarian
OVCAR-4 ovarian = tested on: OVCAR-4 ovarian
SK-OV-3 ovarian = tested on: SK-OV-3 ovarian
IGROV1 ovarian = tested on: IGROV1 ovarian
OVCAR-3 ovarian = tested on: OVCAR-3 ovarian
HS 578T breast = tested on: HS 578T breast
NCI/ADR-RES ovarian = tested on: NCI/ADR-RES ovarian

SMILES | growth (SK-MEL-2 melanoma) [%] | growth (EKVX NSCLC) [%] | growth (SN12C renal) [%] | growth (UO-31 renal) [%] | growth (TK-10 renal) [%] | growth (ACHN renal) [%] | growth (CAKI-1 renal) [%] | growth (A498 renal) | growth (CCRF-CEM leukemia) | growth (MOLT-4 leukemia) | growth (SR leukemia) | growth (RPMI-8226 leukemia) | growth (OVCAR-8 ovarian) | growth (OVCAR-5 ovarian) [%] | growth (OVCAR-4 ovarian) | growth (SK-OV-3 ovarian) [%] | growth (IGROV1 ovarian) [%] | growth (OVCAR-3 ovarian) | growth (HS 578T breast) [%] | growth (NCI/ADR-RES ovarian) [%]
COc1ccc2nc3ccccc3c(NCc3ccc(C)cc3)c2c1 | 70 | 35.2 | 23.6 | 13.4 | 47 | 16.3 | 26.2 | -1.58% (active) | 7.09% (active) | 0.305% (active) | -12.7% (active) | -46.2% (active) | 28.7% | 34 | 18.5% | 52.7 | 17.2 | 46.9% | 42.7 | 23.8
C=CCCCCOc1cccc(/C=C2\N=C3SCCCN3C2=O)c1 | 91.3 | 95.9 | 89.8 | 76.6 | 99.4 | 99.2 | 92.6 | 82.9% | 121% | 96.9% | 125% | 103% | 101% | 106 | 87.6% | 97.7 | 88.6 | 107% | 112 | 95.6
CN(C)c1nc(-c2ccco2)n2nc(-c3ccc(Cl)cc3)cc2n1 | 99.2 | 84.2 | 86.6 | 20.7 | 23.1 | 28.5 | 74.1 | 75.8% | 86.7% | 86.8% | 52.7% | 74.8% | 50.8% | 90 | -10.2% (active) | 45.9 | 55.8 | 74.1% | 65.1 | 69
CC(SC(C)C(=O)N/N=C/c1cccc(Cl)c1)C(=O)N/N=C\c1cccc(Cl)c1 (stereo not given) | 95.8 | 94.9 | 63.9 | 90.2 | 105 | 44 | 91.6 | 102% | 48.6% | 68.3% | 15.8% | 64.4% | 68.1% | 115 | -11.1% (active) | 90.5 | 70.3 | -30.2% (active) | 86 | 94.5
O=S1(=O)NCCCN1CCNc1nccc(-c2c(-c3cccc(O)c3)nc3sccn23)n1 | 29.4 | 141 | 43.4 | 94.1 | 121 | 50.5 | 67.4 | 98.9% | 60.1% | 65.2% | 23.2% | 107% | 83% | 108 | 85.4% | 43.6 | 56.7 | 73.3% | 70.4 | 116
CN1C2CCC1/C(=C\c1ccc(Cl)cc1)C(=O)/C2=C/c1ccc(Cl)cc1 | 56.7 | 84.4 | 63.2 | 58.4 | 79 | 75.7 | 68 | 78.5% | 24.4% | 16.4% | 24.5% | 20.2% | -27.1% (active) | 102 | 63.5% | 93.4 | 68.8 | 46% | 75.5 | 43.7
COc1cc2c(=O)n(CCCN(C)C)c3c4cc[nH]c4ncc3c2cc1OC | 71.5 | 51.1 | 33.9 | 34.1 | 53.7 | 26.6 | 84.5 | 18.8% | 34.5% | -6.64% (active) | 15.7% | 22.2% | 27.8% | 71 | 34.7% | 42.8 | 45.2 | 49.1% | 65 | 89.4
CCn1c(=O)c(C(=O)NCCCO)c(O)c2ccccc21 | 112 | 65.6 | 104 | 86.9 | 180 | 102 | 116 | 109% | 103% | 100% | 105% | 122% | 103% | 116 | 100% | 115 | 108 | 155% | 92.1 | 111
Brc1ccsc1Br | 101 | 114 | 113 | 91.3 | 109 | 112 | 99.6 | 141% | 102% | 108% | 107% | 103% | 122% | 106 | 107% | 94.8 | 103 | 122% | 129 | 116
C[C@@H]1N=C(c2ccc3ccccc3c2)Nc2nc3ccccn3c2C1=O | 36.3 | 75.6 | 60.1 | 55.6 | 64.4 | 55.4 | 38.5 | 47.3% | 52.9% | 34.5% | 30.5% | 43.8% | 54.4% | 90.6 | 74.5% | 40.5 | 32.1 | 16.9% | 29.3 | 44.5
OC(COCc1ccccc1)COCc1ccccc1 | 111 | 91.5 | 104 | 91.6 | 109 | 99 | 96.5 | 89.7% | 99.5% | 96.4% | 89.2% | 109% | 106% | 108 | 107% | 103 | 108 | 94.7% | 122 | 127
COc1ccc(-c2nc(SCCC(C)C)nc(Nc3ccc(C(=O)O)cc3)c2C#N)cc1 | 70 | 87.7 | 90.6 | 67 | 86.7 | 83.9 | 92.1 | 62.5% | 73.5% | 78.7% | 77.3% | 62.9% | 93.9% | 105 | 89.2% | 109 | 110 | 97.5% | 94.2 | 102
COc1cc2c(c(OC)c1O)C(=O)C(OC)C(c1ccc(O)c(O)c1)O2 (stereo not given) | 46.9 | 46.8 | 26.6 | 44.8 | 66.1 | 21.6 | 28.4 | -18.3% (active) | -5.15% (active) | 9.18% (active) | 10.8% | -19.3% (active) | 17.1% | 42.5 | 37.8% | 46.5 | 14.1 | -24% (active) | 24.7 | 16.6
COc1cccc(/C(C)=N/NC(=O)CSc2nc3ccccc3c(=O)n2CCc2ccc(S(N)(=O)=O)cc2)c1 | 30 | 96.9 | 39.6 | 98.9 | 32.3 | 85 | 70.5 | 72.1% | 22.3% | 14.4% | -1.96% (active) | 4.78% (active) | 7.61% (active) | 73.2 | -7.35% (active) | 43.7 | 77.1 | 20% | 29.8 | 74.7
COc1ccc(NC(=O)Cn2c(=O)sc3c(-c4ccc(Cl)cc4)cc(-c4ccc(Cl)cc4)nc32)cc1 | 107 | 95.4 | 93.2 | 81.4 | 97.3 | 102 | 95.3 | 129% | 112% | 95% | 63.3% | 116% | 107% | 111 | 98.3% | 102 | 92.3 | 115% | 108 | 89.2
